# Measured values as given in article PMC7862700, “An all-to-all approach to the identification of sequence-specific readers for epigenetic DNA modifications on cytosine”.
# What was measured:
# Assay in all cases: DAPPL (digital affinity profiling via proximity ligation, sequencing); 10 mM Tris-HCl pH 7.5, 50 mM NaCl, 1 mM DTT, 4% glycerol, room temperature, 30 min; GST-TFs on glutathione beads, 16-mer random dsDNA library, 0.1% formaldehyde crosslink after washing; high values mean tight binding
# [1] = target: T1, FLI1 (Homo sapiens, UniProt Q01543 1-452); conditions: protein: recombinant; tags: N-terminal GST; dsDNA, one strand shown
# T1 sequence: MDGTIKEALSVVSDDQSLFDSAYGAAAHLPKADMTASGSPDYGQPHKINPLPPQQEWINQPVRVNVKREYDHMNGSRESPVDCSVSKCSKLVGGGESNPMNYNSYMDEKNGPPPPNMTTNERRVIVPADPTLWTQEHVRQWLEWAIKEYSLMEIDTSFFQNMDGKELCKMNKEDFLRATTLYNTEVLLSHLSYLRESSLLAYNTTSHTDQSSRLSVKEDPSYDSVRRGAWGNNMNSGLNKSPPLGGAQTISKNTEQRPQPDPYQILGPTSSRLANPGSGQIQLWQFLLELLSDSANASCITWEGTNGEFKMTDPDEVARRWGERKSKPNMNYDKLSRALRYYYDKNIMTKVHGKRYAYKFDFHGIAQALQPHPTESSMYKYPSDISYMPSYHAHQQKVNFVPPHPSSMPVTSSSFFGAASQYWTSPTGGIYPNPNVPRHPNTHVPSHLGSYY
# In short: (§1)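 Binding signal is each hexamer's read frequency for a factor divided by its frequency in the tag-only sample. The factors were GST-fused human transcription factors from yeast, captured on glutathione beads, DNA-barcoded and pooled with that sample. Pools were incubated with 200 nmole of a random double-stranded 16-mer DNA library in Tris/NaCl/DTT/glycerol buffer at room temperature for 30 min, then washed, crosslinked with 0.1% formaldehyde, proximity-ligated with BsaI/T4 ligase (1 h, 37 °C), PCR-amplified and sequenced on an Illumina NextSeq500.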
# [2] = target: T2, ELK1 (Homo sapiens, UniProt P19419 1-428); conditions: protein: recombinant; tags: N-terminal GST; dsDNA, one strand shown
# T2 sequence: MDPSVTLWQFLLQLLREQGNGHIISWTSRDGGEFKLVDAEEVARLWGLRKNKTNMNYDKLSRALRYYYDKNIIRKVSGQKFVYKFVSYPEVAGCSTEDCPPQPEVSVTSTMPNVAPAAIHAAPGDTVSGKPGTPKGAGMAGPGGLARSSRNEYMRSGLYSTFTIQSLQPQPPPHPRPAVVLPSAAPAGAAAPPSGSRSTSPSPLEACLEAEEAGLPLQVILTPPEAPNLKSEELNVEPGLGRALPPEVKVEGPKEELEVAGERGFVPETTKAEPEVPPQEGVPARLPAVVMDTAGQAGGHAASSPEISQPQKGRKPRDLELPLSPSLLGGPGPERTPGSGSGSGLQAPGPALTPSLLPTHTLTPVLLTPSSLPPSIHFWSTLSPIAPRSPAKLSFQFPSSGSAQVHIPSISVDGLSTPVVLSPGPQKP
# In short: as §1
# [3] = target: T3, GABPA (Homo sapiens, UniProt Q06546 1-454); conditions: protein: recombinant; tags: N-terminal GST; dsDNA, one strand shown
# T3 sequence: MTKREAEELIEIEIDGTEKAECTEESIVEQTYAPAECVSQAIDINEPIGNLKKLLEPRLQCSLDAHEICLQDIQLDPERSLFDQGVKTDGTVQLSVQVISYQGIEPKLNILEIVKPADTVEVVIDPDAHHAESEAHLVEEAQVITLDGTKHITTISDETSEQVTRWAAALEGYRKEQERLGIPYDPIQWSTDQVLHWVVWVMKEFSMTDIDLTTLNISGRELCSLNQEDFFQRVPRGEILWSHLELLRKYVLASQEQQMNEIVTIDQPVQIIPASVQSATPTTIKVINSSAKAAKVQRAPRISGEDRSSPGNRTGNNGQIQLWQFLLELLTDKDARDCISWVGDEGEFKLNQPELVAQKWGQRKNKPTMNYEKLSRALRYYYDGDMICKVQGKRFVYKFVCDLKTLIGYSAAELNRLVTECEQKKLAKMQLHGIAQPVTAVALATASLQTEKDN
# In short: as §1
# [4] = target: T4, ERG (Homo sapiens, UniProt P11308 1-479); conditions: protein: recombinant; tags: N-terminal GST; dsDNA, one strand shown
# T4 sequence: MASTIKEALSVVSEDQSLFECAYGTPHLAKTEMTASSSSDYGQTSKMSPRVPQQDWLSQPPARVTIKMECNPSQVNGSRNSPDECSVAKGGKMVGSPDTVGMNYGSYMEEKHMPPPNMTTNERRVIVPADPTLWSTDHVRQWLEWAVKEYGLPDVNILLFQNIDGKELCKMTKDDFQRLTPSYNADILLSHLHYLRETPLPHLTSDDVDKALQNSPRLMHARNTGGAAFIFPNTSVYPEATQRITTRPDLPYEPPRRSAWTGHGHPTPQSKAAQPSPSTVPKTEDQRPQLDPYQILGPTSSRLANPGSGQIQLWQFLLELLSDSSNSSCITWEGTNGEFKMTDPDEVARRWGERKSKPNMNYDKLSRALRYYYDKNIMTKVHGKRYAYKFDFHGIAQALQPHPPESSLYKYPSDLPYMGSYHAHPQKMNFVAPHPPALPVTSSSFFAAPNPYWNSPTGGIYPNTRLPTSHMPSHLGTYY
# In short: as §1
# [5] = target: ELF1 (Homo sapiens, UniProt P32519 1-619); conditions: protein: recombinant; tags: N-terminal GST; dsDNA, one strand shown
# Chain of ELF1 (P32519 whole entry): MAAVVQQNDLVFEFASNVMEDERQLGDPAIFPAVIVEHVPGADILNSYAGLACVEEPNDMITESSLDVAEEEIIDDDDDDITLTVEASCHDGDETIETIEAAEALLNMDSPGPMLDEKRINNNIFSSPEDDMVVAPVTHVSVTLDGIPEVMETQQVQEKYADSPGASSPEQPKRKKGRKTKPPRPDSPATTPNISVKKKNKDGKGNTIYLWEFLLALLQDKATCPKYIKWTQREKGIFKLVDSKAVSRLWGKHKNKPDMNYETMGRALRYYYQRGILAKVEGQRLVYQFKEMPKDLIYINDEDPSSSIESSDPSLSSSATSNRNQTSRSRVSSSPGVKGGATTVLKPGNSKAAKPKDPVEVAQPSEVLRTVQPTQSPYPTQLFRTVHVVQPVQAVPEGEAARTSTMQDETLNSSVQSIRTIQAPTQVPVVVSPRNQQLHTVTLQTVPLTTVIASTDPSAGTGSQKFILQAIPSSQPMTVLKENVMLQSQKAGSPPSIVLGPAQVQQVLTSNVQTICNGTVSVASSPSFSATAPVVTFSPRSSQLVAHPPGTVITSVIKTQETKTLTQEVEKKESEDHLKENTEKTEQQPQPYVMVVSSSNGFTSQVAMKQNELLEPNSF
# In short: as §1
# [6] = target: T5, EHF (Homo sapiens, UniProt Q9NZC4 1-300); conditions: protein: recombinant; tags: N-terminal GST; dsDNA, one strand shown
# T5 sequence: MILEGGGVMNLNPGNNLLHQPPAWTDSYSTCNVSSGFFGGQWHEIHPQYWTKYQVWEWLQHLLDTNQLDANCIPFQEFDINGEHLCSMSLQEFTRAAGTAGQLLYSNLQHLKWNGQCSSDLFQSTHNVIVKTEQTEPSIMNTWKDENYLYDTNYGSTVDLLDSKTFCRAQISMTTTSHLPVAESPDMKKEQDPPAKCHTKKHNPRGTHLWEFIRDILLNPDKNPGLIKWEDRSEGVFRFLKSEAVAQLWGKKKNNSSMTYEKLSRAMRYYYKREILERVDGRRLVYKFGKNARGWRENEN
# In short: as §1
# [7] = target: SPI1 (Homo sapiens, UniProt P17947 1-270); conditions: protein: recombinant; tags: N-terminal GST; dsDNA, one strand shown
# In short: as §1
# [8] = target: SPIB (Homo sapiens, UniProt Q01892 1-262); conditions: protein: recombinant; tags: N-terminal GST; dsDNA, one strand shown
# Chain of SPIB (Q01892 whole entry): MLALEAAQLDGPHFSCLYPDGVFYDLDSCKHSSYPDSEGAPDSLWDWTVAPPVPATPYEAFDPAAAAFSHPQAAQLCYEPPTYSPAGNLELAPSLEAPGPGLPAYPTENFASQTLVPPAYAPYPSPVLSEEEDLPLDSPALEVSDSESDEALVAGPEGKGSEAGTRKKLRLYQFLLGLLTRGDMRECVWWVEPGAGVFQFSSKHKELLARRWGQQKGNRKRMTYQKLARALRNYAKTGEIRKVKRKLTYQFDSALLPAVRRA
# In short: as §1
# [9] = target: T6, ELK3 (Homo sapiens, UniProt P41970 1-407); conditions: protein: recombinant; tags: N-terminal GST; dsDNA, one strand shown
# T6 sequence: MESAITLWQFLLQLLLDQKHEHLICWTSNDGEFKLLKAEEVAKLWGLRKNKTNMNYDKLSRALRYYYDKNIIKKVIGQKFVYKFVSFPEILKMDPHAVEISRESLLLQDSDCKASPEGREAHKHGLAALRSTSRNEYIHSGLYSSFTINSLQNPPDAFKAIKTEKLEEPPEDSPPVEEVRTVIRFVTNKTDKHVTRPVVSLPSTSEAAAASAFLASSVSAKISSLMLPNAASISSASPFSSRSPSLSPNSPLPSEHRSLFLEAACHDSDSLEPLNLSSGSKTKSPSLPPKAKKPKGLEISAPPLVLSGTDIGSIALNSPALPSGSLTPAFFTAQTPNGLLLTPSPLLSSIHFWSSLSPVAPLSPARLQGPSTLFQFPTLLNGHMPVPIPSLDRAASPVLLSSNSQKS
# In short: as §1
# [10] = target: T7, FEV (Homo sapiens, UniProt Q99581 1-238); conditions: protein: recombinant; tags: N-terminal GST; dsDNA, one strand shown
# T7 sequence: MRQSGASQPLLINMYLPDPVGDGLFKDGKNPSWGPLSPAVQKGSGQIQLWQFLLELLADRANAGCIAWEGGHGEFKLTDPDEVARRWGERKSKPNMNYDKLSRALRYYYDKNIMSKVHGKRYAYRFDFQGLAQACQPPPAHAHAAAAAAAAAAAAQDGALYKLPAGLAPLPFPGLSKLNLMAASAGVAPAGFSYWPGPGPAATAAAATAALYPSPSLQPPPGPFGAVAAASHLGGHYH
# In short: as §1
# [11] = target: ETV5 (Homo sapiens, UniProt P41161 1-510); conditions: protein: recombinant; tags: N-terminal GST; dsDNA, one strand shown
# Chain of ETV5 (P41161 whole entry): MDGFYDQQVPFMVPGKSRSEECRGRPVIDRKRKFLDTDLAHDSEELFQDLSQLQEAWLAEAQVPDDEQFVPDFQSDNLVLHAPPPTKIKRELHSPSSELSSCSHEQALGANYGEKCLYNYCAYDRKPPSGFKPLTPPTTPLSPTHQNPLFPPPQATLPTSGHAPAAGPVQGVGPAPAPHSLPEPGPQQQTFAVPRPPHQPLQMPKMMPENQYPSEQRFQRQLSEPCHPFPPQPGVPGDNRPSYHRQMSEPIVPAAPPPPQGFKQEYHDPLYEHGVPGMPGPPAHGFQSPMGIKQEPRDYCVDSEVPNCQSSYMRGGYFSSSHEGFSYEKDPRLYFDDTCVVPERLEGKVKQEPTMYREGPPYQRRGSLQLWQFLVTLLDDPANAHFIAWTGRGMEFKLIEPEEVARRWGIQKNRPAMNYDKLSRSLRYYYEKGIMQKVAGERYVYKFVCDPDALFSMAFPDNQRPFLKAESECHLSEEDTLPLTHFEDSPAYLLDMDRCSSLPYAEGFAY
# In short: as §1
# [12] = target: HSF1 (Homo sapiens, UniProt Q00613 1-529); conditions: protein: recombinant; tags: N-terminal GST; chain copies: 3; dsDNA, one strand shown
# Chain of HSF1 (Q00613 whole entry): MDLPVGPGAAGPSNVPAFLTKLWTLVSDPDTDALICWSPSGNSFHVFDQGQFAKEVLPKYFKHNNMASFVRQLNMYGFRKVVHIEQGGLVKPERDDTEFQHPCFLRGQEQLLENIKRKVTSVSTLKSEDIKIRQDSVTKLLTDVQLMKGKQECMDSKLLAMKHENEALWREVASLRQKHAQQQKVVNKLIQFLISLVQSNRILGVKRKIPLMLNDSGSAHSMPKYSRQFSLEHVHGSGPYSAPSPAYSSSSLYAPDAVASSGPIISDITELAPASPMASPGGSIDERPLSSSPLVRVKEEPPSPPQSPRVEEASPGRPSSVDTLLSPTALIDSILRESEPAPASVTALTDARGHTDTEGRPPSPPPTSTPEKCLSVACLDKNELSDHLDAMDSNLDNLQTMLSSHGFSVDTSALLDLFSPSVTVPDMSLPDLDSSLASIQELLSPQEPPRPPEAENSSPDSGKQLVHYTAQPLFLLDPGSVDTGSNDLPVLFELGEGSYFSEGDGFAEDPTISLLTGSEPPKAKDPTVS
# In short: as §1
# [13] = target: T8, SPIC (Homo sapiens, UniProt Q8N5J4 1-248); conditions: protein: recombinant; tags: N-terminal GST; dsDNA, one strand shown
# T8 sequence: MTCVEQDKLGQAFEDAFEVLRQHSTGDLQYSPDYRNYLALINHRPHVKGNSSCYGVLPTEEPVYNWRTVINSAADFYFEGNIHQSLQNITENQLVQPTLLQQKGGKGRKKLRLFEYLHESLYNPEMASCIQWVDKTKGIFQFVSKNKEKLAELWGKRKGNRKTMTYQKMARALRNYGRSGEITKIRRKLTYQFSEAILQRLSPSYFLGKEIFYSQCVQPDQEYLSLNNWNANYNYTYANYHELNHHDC
# In short: as §1
# [14] = target: ELF4 (Homo sapiens, UniProt Q99607 1-663); conditions: protein: recombinant; tags: N-terminal GST; dsDNA, one strand shown
# Chain of ELF4 (Q99607 whole entry): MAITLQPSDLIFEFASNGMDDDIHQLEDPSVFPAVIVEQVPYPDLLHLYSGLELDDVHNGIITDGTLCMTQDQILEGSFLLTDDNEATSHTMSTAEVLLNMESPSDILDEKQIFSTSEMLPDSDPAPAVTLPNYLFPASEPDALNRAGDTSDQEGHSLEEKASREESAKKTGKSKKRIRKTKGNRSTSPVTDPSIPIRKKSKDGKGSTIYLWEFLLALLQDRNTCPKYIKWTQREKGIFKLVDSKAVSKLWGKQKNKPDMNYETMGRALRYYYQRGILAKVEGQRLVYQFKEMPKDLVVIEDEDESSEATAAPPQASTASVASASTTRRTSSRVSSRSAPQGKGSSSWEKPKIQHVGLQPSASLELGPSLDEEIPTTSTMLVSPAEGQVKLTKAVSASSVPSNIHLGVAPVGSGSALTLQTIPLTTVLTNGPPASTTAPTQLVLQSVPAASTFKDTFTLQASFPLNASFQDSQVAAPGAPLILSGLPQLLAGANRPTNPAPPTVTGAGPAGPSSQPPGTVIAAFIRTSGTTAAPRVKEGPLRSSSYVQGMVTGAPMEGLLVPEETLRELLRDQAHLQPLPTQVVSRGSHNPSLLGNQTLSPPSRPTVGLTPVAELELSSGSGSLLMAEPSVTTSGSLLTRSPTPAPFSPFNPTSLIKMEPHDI
# In short: as §1
# [15] = target: T9, ELK4 (Homo sapiens, UniProt P28324-2 1-405); conditions: protein: recombinant; tags: N-terminal GST; dsDNA, one strand shown
# T9 sequence: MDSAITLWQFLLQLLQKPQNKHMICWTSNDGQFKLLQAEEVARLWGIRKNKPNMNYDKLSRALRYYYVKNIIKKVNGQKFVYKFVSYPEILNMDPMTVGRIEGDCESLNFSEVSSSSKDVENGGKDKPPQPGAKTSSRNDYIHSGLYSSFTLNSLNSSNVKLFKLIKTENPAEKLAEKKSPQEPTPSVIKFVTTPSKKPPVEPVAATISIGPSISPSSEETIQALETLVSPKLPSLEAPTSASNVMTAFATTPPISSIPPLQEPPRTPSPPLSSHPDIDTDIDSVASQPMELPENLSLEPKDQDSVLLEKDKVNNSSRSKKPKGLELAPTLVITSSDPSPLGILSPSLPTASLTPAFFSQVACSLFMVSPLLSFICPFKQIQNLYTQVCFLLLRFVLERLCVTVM
# In short: as §1
# [16] = target: T10, ETV2 (Homo sapiens, UniProt O00321 1-342); conditions: protein: recombinant; tags: N-terminal GST; dsDNA, one strand shown
# T10 sequence: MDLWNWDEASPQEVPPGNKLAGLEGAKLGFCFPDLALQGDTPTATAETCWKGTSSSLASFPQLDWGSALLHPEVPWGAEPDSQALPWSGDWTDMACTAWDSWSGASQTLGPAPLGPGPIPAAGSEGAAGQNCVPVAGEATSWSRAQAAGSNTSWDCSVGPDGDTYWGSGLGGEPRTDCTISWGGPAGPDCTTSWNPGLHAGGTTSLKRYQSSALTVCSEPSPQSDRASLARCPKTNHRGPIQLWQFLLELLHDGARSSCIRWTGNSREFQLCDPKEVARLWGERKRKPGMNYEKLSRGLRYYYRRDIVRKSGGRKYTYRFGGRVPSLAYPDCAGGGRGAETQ
# In short: as §1
# [17] = target: T11, ELF3 (Homo sapiens, UniProt P78545 1-371); conditions: protein: recombinant; tags: N-terminal GST; dsDNA, one strand shown
# T11 sequence: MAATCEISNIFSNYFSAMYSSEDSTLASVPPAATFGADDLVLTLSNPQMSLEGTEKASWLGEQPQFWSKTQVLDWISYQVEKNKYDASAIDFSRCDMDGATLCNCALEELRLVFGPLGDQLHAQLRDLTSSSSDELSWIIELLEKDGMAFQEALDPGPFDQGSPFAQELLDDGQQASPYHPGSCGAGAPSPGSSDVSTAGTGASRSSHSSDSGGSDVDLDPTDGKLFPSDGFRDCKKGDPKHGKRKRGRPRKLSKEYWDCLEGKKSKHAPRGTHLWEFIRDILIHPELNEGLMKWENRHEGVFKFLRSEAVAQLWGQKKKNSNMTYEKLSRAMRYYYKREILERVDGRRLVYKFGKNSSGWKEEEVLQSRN
# In short: as §1
# [18] = target: CRX (Homo sapiens, UniProt O43186 1-299); conditions: protein: recombinant; tags: N-terminal GST; dsDNA, one strand shown
# Chain of CRX (O43186 whole entry): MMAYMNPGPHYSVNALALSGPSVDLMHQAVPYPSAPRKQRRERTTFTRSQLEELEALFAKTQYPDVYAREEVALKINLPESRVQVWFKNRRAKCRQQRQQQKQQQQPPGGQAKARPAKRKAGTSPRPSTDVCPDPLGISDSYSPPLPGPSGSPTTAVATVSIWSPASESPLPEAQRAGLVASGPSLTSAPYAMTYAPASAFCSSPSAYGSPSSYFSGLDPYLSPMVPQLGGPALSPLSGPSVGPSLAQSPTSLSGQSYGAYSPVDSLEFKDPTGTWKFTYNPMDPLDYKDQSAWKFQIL
# In short: as §1
# [19] = target: ETV1 (Homo sapiens, UniProt P50549 1-477); conditions: protein: recombinant; tags: N-terminal GST; dsDNA, one strand shown
# Chain of ETV1 (P50549 whole entry): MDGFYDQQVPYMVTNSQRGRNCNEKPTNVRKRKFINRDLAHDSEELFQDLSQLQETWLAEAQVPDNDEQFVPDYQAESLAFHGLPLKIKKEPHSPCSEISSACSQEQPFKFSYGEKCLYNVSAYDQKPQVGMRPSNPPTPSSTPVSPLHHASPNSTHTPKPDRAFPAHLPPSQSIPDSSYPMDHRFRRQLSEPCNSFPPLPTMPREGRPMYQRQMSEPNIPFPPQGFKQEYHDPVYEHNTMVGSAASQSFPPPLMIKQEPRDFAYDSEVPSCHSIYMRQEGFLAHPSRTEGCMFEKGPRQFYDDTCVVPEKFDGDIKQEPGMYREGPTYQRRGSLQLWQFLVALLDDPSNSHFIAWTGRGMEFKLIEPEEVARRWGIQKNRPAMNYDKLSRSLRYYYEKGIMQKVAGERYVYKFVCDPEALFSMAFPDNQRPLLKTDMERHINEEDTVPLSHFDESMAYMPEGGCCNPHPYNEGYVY
# In short: as §1
sequence,measurement,setting,value
TTGCTG,binding signal,[1],"1.25 fold enrichment (6-mer frequency, TF over GST control)"
same,binding signal,[2],"1.13 fold enrichment (6-mer frequency, TF over GST control)"
same,binding signal,[3],"1.21 fold enrichment (6-mer frequency, TF over GST control)"
same,binding signal,[4],"1.13 fold enrichment (6-mer frequency, TF over GST control)"
same,binding signal,[5],"1.29 fold enrichment (6-mer frequency, TF over GST control)"
same,binding signal,[6],"1.25 fold enrichment (6-mer frequency, TF over GST control)"
same,binding signal,[7],"1.18 fold enrichment (6-mer frequency, TF over GST control)"
same,binding signal,[8],"1.28 fold enrichment (6-mer frequency, TF over GST control)"
same,binding signal,[9],"1.33 fold enrichment (6-mer frequency, TF over GST control)"
same,binding signal,[10],"1.13 fold enrichment (6-mer frequency, TF over GST control)"
same,binding signal,[11],"1.09 fold enrichment (6-mer frequency, TF over GST control)"
same,binding signal,[12],"1.23 fold enrichment (6-mer frequency, TF over GST control)"
same,binding signal,[13],"1.02 fold enrichment (6-mer frequency, TF over GST control)"
same,binding signal,[14],"1.35 fold enrichment (6-mer frequency, TF over GST control)"
same,binding signal,[15],"1.34 fold enrichment (6-mer frequency, TF over GST control)"
same,binding signal,[16],"1.42 fold enrichment (6-mer frequency, TF over GST control)"
same,binding signal,[17],"1.33 fold enrichment (6-mer frequency, TF over GST control)"
same,binding signal,[18],"1.26 fold enrichment (6-mer frequency, TF over GST control)"
same,binding signal,[19],"1.39 fold enrichment (6-mer frequency, TF over GST control)"
